Compound activity as filed in PubChem BioAssay.
Shown are actives, neighbours in structure and some others; about 19% of the full set was active somewhere.
HT1080 IDH1KD tx – qHTS for induction of synthetic lethality in tumor cells producing 2HG: qHTS for the HT-1080-IDH1KD cell line | Potency, µM (doses to about 46.1 µM), usual class: cytotoxic | 2% of 360,000 active | HT-1080 IDH1 knockdown viability, ATP luminescence, 48 h | AID 686971, 2013
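Luminescent ATP read-out (CellTiter-Glo, 10 min at room temperature) after 48 h compound exposure at 37 °C gave viability of IDH1-knockdown HT-1080 cells. Activity was normalised to DMSO and cell-free wells, then fitted as concentration-response curves.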
HT1080NT lethal – qHTS for induction of synthetic lethality in tumor cells producing 2HG: qHTS for the HT-1080-NT fibrosarcoma cell line; AID 686970, 2013; 1.6% of 360,000 active; Potency, µM (top dose mostly 46.1 µM), actives largely listed as cytotoxic; HT-1080-NT fibrosarcoma viability, CellTiter-Glo ATP luminescence, 48 h;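 further: NT is the 2HG producing partner of a matched IDH1 knockdown line; nearly all actives have a fitted effect of over 55% in size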
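A 48-hour cytotoxicity screen used HT-1080-NT cells plated 2 hours before compound delivery. ATP-based CellTiter-Glo luminescence measured viability, normalized to DMSO and no-cell controls.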
TDP1 cell noCPT – qHTS for Inhibitors of human tyrosyl-DNA phosphodiesterase 1 (TDP1): qHTS in cells in absence of CPT; DT40 Tdp1-/- hTDP1 cells, no CPT, ATP luminescence, 48 h; Potency, µM (top dose mostly 46.2 µM), usual class: inhibitors; 15% of 420,000 active; AID 686978, 2013; further: nearly all actives have a fitted effect of over 55% in size
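DT40 Tdp1-/-;hTDP1 cells, no CPT (DMSO vehicle only), 400 cells/well; compounds pin-transferred; ≥48 hr, 37 °C; CellTiter-Glo 30 min RT dark, luminescence read.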
IL1B secr inh – qHTS for Inhibitors of Inflammasome Signaling: IL-1-beta AlphaLISA Primary Screen | THP-1 LPS/ATP IL-1B secretion, AlphaLISA, 16 h; hits give low values | activity change, % at 57.5 µM | 4.7% of 360,000 active | AID 743279, 2014; in the data active means activity change below about -50%; inconclusive means mostly about -30% to -49%
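THP-1 cells pretreated 1 hr with compounds (up to 57.5 uM final), then stimulated with LPS (250 ng/mL final) plus ATP (1.25 mM final); secreted IL-1B measured by AlphaLISA after 16 hr, decreased signal indicating inhibition.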
DT40 TDP1 CPT – qHTS for Inhibitors of human tyrosyl-DNA phosphodiesterase 1 (TDP1): qHTS in cells in presence of CPT; chicken DT40 Tdp1-/-;hTDP1 cells + 20 nM CPT, ATP luminescence, 48 h; Potency, µM (doses to about 46.2 µM), hits mostly inhibitors; AID 686979, 2013; 12% of 420,000 active; further: nearly all actives have a fitted effect of over 55% in size
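Chicken DT40 Tdp1-/- cells stably complemented with human TDP1 were seeded at 400 cells/well in medium containing 20 nM camptothecin, exposed to pin-transferred compounds, and grown at 37 °C for at least 48 hr. Viability was read as ATP luminescence.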
A number is an active result; - = inactive; ? = inconclusive; . = not tested or not shown; [ ] = another dose, or the depositor's remark. Unless noted, the call rests on the fitted dose curve; in most records, active means well fitted curve in the direction sought with a large enough effect; inconclusive means small, poorly fitted or top-dose-only effect, or another doubt; inactive means no such curve, though single readings can be large; an effect the other way counts as inactive or inconclusive.

SMILES	HT1080 IDH1KD tx	HT1080NT lethal	TDP1 cell noCPT	IL1B secr inh	DT40 TDP1 CPT
COc1ccc(NS(=O)(=O)c2cccc(C(=O)N3CCN(S(=O)(=O)c4ccccc4)CC3)c2)cc1	-	-	?	-	?
CC(C)(C)NC(=O)Cn1c(SCC(N)=O)nc2ccccc21	-	-	?	-	26µM
COc1cc(-c2noc(C3CCCN(C(=O)c4c(F)cccc4F)C3)n2)cc(OC)c1OC (stereo not drawn)	-	-	20.6µM	-	?
CCCCNC(=O)c1nc(C2CCN(S(=O)(=O)c3c(OC)cccc3OC)CC2)oc1-c1ccccc1	-	-	9.2µM	-	11.6µM
Cc1ccc(-c2nc3ccccc3o2)cc1NC(=S)NC(=O)c1cc2ccccc2o1	?	?	15µM	-	15µM
CC(C)=NOc1nc(N2CCOCC2)nc(N2CCOCC2)n1	-	-	-	-	-
CC(C)c1ccc(OCC(=O)N(c2ccccn2)C2CCCCC2)cc1	-	-	15µM	-	?
O=C(NC(=S)NCc1ccc(Cl)cc1)c1ccco1	-	-	?	-101	?
COc1cc2c(cc1OC)C(C)N(C(=O)Nc1ccccc1)CC2 (stereo not drawn)	2.6µM	2.9µM	4.1µM	-	3.7µM
CCOc1ccc(S(=O)(=O)N(CCO)CCO)cc1-c1nc2c(C(C)(C)C)nn(C)c2c(=O)[nH]1	-	-	18µM	?	?
CC1(C)CC(=O)C(C(=O)c2ccccc2)C(=O)C1Cl (stereo not drawn)	-	-	-	-	-
CC(C)(C)C1CCC(C(=O)OCC(=O)N2CCN(C(=O)c3ccco3)CC2)CC1 (stereo not drawn)	-	-	-	-	?
O=C(C1COc2ccccc2O1)N1CCN(Cc2ccc(Br)cc2F)CC1 (stereo not drawn)	-	-	?	-63	?
COc1cc(Nc2nc3c(S(=O)(=O)c4ccc(C)c(C)c4)nnn3c3ccsc23)cc(OC)c1	.	.	13µM	.	9.2µM
COc1ccccc1N1CCN(CC(=O)c2ccc3ccn(C(C)=O)c3c2)CC1	-	-	?	-	2.9µM
CC(=O)Oc1ccc(-c2ccc(C(=O)Nc3cccc(S(=O)(=O)N4CCOCC4)c3)cc2)cc1	10µM	?	16µM	-119	23µM
O=C(CCS(=O)(=O)c1ccc(Cl)cc1)Nc1nc(-c2ccncc2)cs1	-	-	13µM	?	16µM
CSc1ncccc1C(=O)N(C)CC(=O)Nc1ccc(Cl)c(C(F)(F)F)c1	-	-	?	-	?
CCCC(C(=O)Nc1ccncc1)c1ccccc1 (stereo not drawn)	-	-	-	-	?
COCCn1c(SCC(=O)c2ccccc2)nc2cc(C(=O)NC3CCCC3)ccc2c1=O	.	.	-	.	-
CCN1C(=NCc2ccc(OC)cc2)N[C@@H](c2ccccc2)[C@H](C(=O)OC)[C@H]1C	-	-	?	-	-
O=C(N/N=C/c1cc(Br)ccc1OC(=O)c1ccc(Br)cc1)c1ccncc1	?	20.6µM	6.51µM	-	4.61µM
O=C1C2C3C=CC(C3)C2C(=O)N1c1cccc(-c2nc3ccccc3o2)c1 (stereo not drawn)	-	-	-	-	-
CCCN(C(=O)Cn1c(=O)oc2cc(Cl)ccc21)c1ccc(C(C)C)cc1	.	.	?	.	21µM
CC1CCCN(S(=O)(=O)c2cc3c4c(c2)CCN4C(=O)CC3)C1 (stereo not drawn)	-	-	-	-	-
SMILES	HT1080 IDH1KD tx	HT1080NT lethal	TDP1 cell noCPT	IL1B secr inh	DT40 TDP1 CPT
CCOc1ccc(-c2csc(/C(C#N)=C\c3ccc(O)c([N+](=O)[O-])c3)n2)cc1	?	14.6µM	4.61µM	-	3.66µM
O=C(c1ccncc1)N1CCC2(CCCN(c3ccccc3)C2)CC1	.	.	-	.	-
CSc1ccc(COC(=O)c2cc([N+](=O)[O-])ccc2N2CCOCC2)cc1	0.18µM	?	0.026µM	-	0.041µM
Cc1cc(NC(=O)CSc2nnc(-c3cccc(Cl)c3)o2)no1	?	?	16µM	-	?
CC1CCC2=NN(C(=O)c3ccco3)C(O)(C(F)(F)F)C2C1 (stereo not drawn)	-	-	-	-	-
COc1ccc(C(CC(=O)N2CCCC(C)C2)c2c(OC)cc(OC)c3c(-c4ccccc4)cc(=O)oc23)cc1 (stereo not drawn)	-	-	15µM	-	?
